Experimental findings from the supplement of paper PMC9492666 are described below.

For assay [1], the system named is HCC1937. Put plainly: relative cell viability, compound + RSL3, vs DMSO (fraction of DMSO control); higher = less growth inhibition. Conditions: 72 h.
Assay [2] deals with MDA-MB-231. The description is as above. To be noted: 72 h.
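Note: breast cancer cell viability read out with the CCK-8 kit after co-treatment of each compound with the ferroptosis inducer RSL3.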

As to `O=C(O)CCn1c2c(c3ccccc31)C[C@H](NS(=O)(=O)c1ccc(F)cc1)CC2` [Ramatroban] + COC(=O)c1ccc([C@H]2c3[nH]c4ccccc4c3C[C@H](C(=O)OC)N2C(=O)CCl)cc1 [RSL3], the relative cell viability in assay [1] was 0.41; in assay [2], 0.554.

Turning to `COP(=O)(OC)OC(c1ccc(Cl)cc1)P(=O)(OC)OC` (stereo not given) [Mifobate] + COC(=O)c1ccc([C@H]2c3[nH]c4ccccc4c3C[C@H](C(=O)OC)N2C(=O)CCl)cc1 [RSL3], the relative cell viability in assay [1] stood at 0.632; in assay [2] it was 0.669.

With `Nn1nnc2ccccc21` [1-Aminobenzotriazole] + COC(=O)c1ccc([C@H]2c3[nH]c4ccccc4c3C[C@H](C(=O)OC)N2C(=O)CCl)cc1 [RSL3], the relative cell viability stood at 0.528 in assay [1] and 0.758 in assay [2].

For `O=c1c(O[C@@H]2O[C@H](CO)[C@@H](O)[C@H](O)[C@H]2O)c(-c2ccc(O)cc2)oc2cc(O)cc(O)c12` [Astragalin] + COC(=O)c1ccc([C@H]2c3[nH]c4ccccc4c3C[C@H](C(=O)OC)N2C(=O)CCl)cc1 [RSL3], the relative cell viability in assay [1] is 0.586; in assay [2], 0.645.

As for `O=C(O)/C=C/c1ccc(O)c(O)c1` [Caffeic Acid] + COC(=O)c1ccc([C@H]2c3[nH]c4ccccc4c3C[C@H](C(=O)OC)N2C(=O)CCl)cc1 [RSL3], the results for the relative cell viability in assay [1] and in assay [2] were 0.623 and 0.426, respectively.

Consider `CCOC(=O)c1c(NC(=O)CN2CCN(C(=O)c3ccco3)CC2)sc2c1CCC2` + COC(=O)c1ccc([C@H]2c3[nH]c4ccccc4c3C[C@H](C(=O)OC)N2C(=O)CCl)cc1 [RSL3], for which the relative cell viability amounted to 0.384 in assay [1] and 0.476 in assay [2].

As to `COc1cc(C(C)=O)ccc1O` [Acetovanillone] + COC(=O)c1ccc([C@H]2c3[nH]c4ccccc4c3C[C@H](C(=O)OC)N2C(=O)CCl)cc1 [RSL3], the relative cell viability in assay [1] worked out at 0.389; in assay [2] it was 0.594.

With `Cc1nc2c([nH]1)c(=O)n(C)c(=O)n2Cc1ccco1` [Furafylline] + COC(=O)c1ccc([C@H]2c3[nH]c4ccccc4c3C[C@H](C(=O)OC)N2C(=O)CCl)cc1 [RSL3], the relative cell viability in assay [1] was determined as 0.399; in assay [2], 0.596.

As to `CCc1ccc(N(CC(C)C)S(=O)(=O)c2ccc(OCC3CCOCC3)c(CO)c2)cc1` + COC(=O)c1ccc([C@H]2c3[nH]c4ccccc4c3C[C@H](C(=O)OC)N2C(=O)CCl)cc1 [RSL3], the figures for the relative cell viability in assay [1] and in assay [2] were 0.53 and 0.581, respectively.

In the case of `N=C(N)NCCC(=O)O` [3-Guanidinopropionic Acid] + COC(=O)c1ccc([C@H]2c3[nH]c4ccccc4c3C[C@H](C(=O)OC)N2C(=O)CCl)cc1 [RSL3], the relative cell viability in assay [1] turned out to be 0.509; in assay [2] it was 0.659.
